Source: PubChem BioAssay (National Center for Advancing Translational Sciences (NCATS))
Pf Dd2 inh: qHTS Primary assay for Inhibitors of Plasmodium falciparum Dd2 growth in vitro; 120,000 tested, 4.3% active; P. falciparum Dd2 growth, SYBR Green, 72 h; Potency, µM (top dose mostly 28.9 µM), inactives show top-dose activity, negative = inhibition, usual class: inhibitors; active = well fitted inhibition curve with a large enough effect;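 also: plate controls were DMSO vehicle for no effect and reference drug for full effect; nearly all actives have a fitted effect of over 65% in size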
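Readout: SYBR Green fluorescence, 485 nm excitation, 535 nm emission, after ~16 h lysis at 37C. Before that, Dd2-infected red cells (2.5% hematocrit) grew 72 h with compound, 29 uM top final concentration.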
Numbers without * were called inactive; [ ] = remark or other dose. The entries come from a sample that favours hits as a whole. Potency is read from the fitted curve at half-maximal effect.

`O=C1CCN(C(=O)C2COc3ccccc3O2)CCCOCCN1` (centres undefined) gave Pf Dd2 inh inactive.
Screening CCc1cccc2c(C(CC(=O)NC(C)CC)c3ccc(OC)c(OC)c3)c[nH]c12 (centres undefined) returned Pf Dd2 inh -4%.
`COc1ccc(N2C(=O)CSC23CCN(C(=O)Nc2ccc(F)cc2F)CC3)cc1` gave Pf Dd2 inh -23%.
For COc1ccc(-n2c(=O)c3c(n2Cc2ccccc2)CN(C(=O)c2ccnn2C)CC3)cc1 the results were Pf Dd2 inh 38%.
`CCN1CCN(C(=O)Cn2ncc3c4ccccc4n(Cc4ccccc4F)c3c2=O)CC1` gave Pf Dd2 inh 11µM*.
For CCc1ccc(C(=O)N2[C@@H]3CC[C@H]2CC(NC(=O)c2cnc(C)cn2)C3)cc1 (some centres undefined) the results were Pf Dd2 inh inactive.
For CCc1ccc(CN2CCC(CO)(CN3CCCC3)CC2)cc1 the results were Pf Dd2 inh 7.1µM*.
Screening Cc1nn2c(c1-c1ccccc1OCc1ccccc1)N(C(=O)C(C)C)CCC2 returned Pf Dd2 inh inactive.
Screening Cc1ccccc1NC(=O)CSc1nc2ccccc2c2nc(CCn3cncc3C)nn12 returned Pf Dd2 inh -18%.
For CCOC(=O)c1cnc2c(C)cccc2c1Nc1ccc(OC(C)C)cc1 the results were Pf Dd2 inh -30%.
CN(C)c1nc2c(c(=O)[nH]1)CCN(Cc1cc(F)ccc1F)CC2 was read as Pf Dd2 inh 19%[5.79 µM].
O=C(CCc1nc(-c2ccccc2)no1)NC1CCCN(CCCc2ccccc2)C1 (centres undefined) was read as Pf Dd2 inh 7.1µM*.
Screening COc1cccc(CNC(=O)[C@@H]2C[C@@H](O)CN2C2CCN(C(=O)c3cnccn3)CC2)c1 returned Pf Dd2 inh 11%.
`O=C(O)c1cnc(-c2cc(NCc3ccccn3)nc3[nH]ccc23)c(Cl)c1` gave Pf Dd2 inh -3%.
For Cc1cccc(Cn2c(SCc3ccc(C(=O)NC4CCCC4)cc3)nc3cccnc32)c1 the results were Pf Dd2 inh -26%.
Screening Cc1ccc(-n2c(C3CCN(C(=O)CCC4CCCC4)CC3)n[nH]c2=O)cc1 returned Pf Dd2 inh -22%.
Screening CC(=O)NCCC(=O)N1Cc2ccccc2CC2(CCCN(CC3CCCC3)C2)C1 (centres undefined) returned Pf Dd2 inh -18%.
For COc1ccc(-c2noc(-c3cccn3CC(=O)NCCc3ccccc3)n2)cc1F the results were Pf Dd2 inh 0.25µM*.
COc1ccc(CN2C(=O)CO[C@H]3CN(Cc4ccccc4Cl)C[C@H]32)cc1 was read as Pf Dd2 inh inactive.
Cc1ccc(C)c(C(=O)CSc2nc3cc(C(=O)NC4CCCC4)ccc3c(=O)n2CC2CCCO2)c1 (centres undefined) was read as Pf Dd2 inh 10µM*.
Screening COCCCNC(=O)N1CCN(C(=O)N2CC3CC(C2)[C@H]2CCCC(=O)N2C3)CC1 (some centres undefined) returned Pf Dd2 inh inactive.
`CN1CCN(C(=O)c2cccnc2)CC12CCC(=O)N(CC1CC1)CC2` (centres undefined) gave Pf Dd2 inh -10%.
CC(C)C(=O)N1CCC2(CC1)CC(N(Cc1ccccc1)C1CC1)CCO2 (centres undefined) was read as Pf Dd2 inh -23%.
For COCCN1C(=O)CC[C@]2(C(=O)NCc3ccc(F)c(Cl)c3)CCCC[C@@H]12 the results were Pf Dd2 inh -23%.
CCc1cccc(NC(=O)CN2C=C(C(=O)OC)C(C)=NS2(=O)=O)c1 was read as Pf Dd2 inh 62%.
`COC1CCCN(Cc2cn(-c3ccc(F)cc3)nc2-c2ccccc2Cl)C1` (centres undefined) gave Pf Dd2 inh 13µM*.
For COCC(=O)N1CCCC(C(=O)NCCc2noc(C3CCCC3)n2)C1 (centres undefined) the results were Pf Dd2 inh -14%.
`O=C1CC(c2ccccc2)N(Cc2ccc3c(c2)CCO3)CCCCCCN1` (centres undefined) gave Pf Dd2 inh 13µM*.
For O=C(C1CC1)N1CCc2cc(Br)cc(S(=O)(=O)N3CCN(c4cccc(Cl)c4)CC3)c21 the results were Pf Dd2 inh -7%.
CN1CCC2(CC1)CN(C(=O)c1cncc(Br)c1)Cc1ccccc1O2 was read as Pf Dd2 inh -3%.
Screening CC(C)(C)c1ccc(C(=O)Nc2onc3c2CCCC3)cc1 returned Pf Dd2 inh 7.9µM*.
Screening CCCn1c(C)cnc1CC1CCCN(S(=O)(=O)CCC)C1 (centres undefined) returned Pf Dd2 inh -11%.
